Results on 40 compounds are retold here after PubChem BioAssay (Tox21).

Values joined by “and” are separate entries in the source; they are usually repeats but may differ in a detail not shown here. Equal values may be shown once. Records with an inconclusive call do not appear. A call without a number means that no potency is given here. Active and inactive are the calls of the source. The call rests on the fitted dose curve; in most records, active means well fitted cell-killing curve with a large enough effect in the repeat runs; inconclusive means weak or mixed curves, or effect the other way; inactive means flat fitted curve, though single readings scatter.
Potency means the concentration at half of the fitted maximal effect.

The nature of this test: qHTS assay to identify small molecule antagonists of the retinoid acid receptor (RAR) signaling pathway - cell viability counter screen (AID 1159551). Further: nearly all actives have a fitted effect of over 35% in size. To be noted: C3RL4 cells viability, ATP luminescence (CellTiter-Glo), 6 h; series mostly up to 92.4 µM. The source says:
U.S. Tox21 Program National Center for Advancing Translational Sciences [NCATS] NIH Chemical Genomics Center [NCGC] U.S. Environmental Protection Agency [EPA] National Institutes of Environmental Health Sciences [NIEHS] National Toxicology Program [NTP] U.S. Food and Drug Administration [FDA] Tox21 Assay Overview: All-trans Retinoic acid (atRA) is the potent natural metabolite of retinol and plays an important role in normal embryonic development and maintenance of cellular phenotype in adult animals. atRA is the activating ligand for the retinoic acid receptors (RARs) which form heterodimers with retinoid X receptors (RXRs) on the retinoic acid response element (RARE). Through activation of the RAR/RXRs nuclear receptors, atRA regulates the transcription of a large number of protein-coding genes and regulatory RNAs. Intracellular levels of atRA are controlled by the retinol signaling pathway (RSP) that regulates the biosynthesis and catabolism of atRA to maintain physiological levels. Chemicals that interfere with the RSP can cause abnormal intracellular levels of atRA and therefore are potential developmental toxicants. To assess compounds for the potential adverse effect on embryonic development through interfering with retinol signaling, a cell-based RARE luciferase reporter gene assay was used. C3RL4 cell line (OARSA/CFSAN/FDA, Laurel, MD) was used to screen Tox21 10K compound library for identifying inhibitors of the RSP. Also cytotoxicity was assessed by determining the viability of cells based on the quantitation of ATP.
Tox21 Assay Protocol Summary: C3RL4 cells were seeded at 1,000/well in 4 uL of assay medium into white solid 1,536-well tissue culture plates (Greiner Bio-One North America Inc. Monroe, NC) using a Multidrop Combi (Thermo Scientific, Waltham, MA) dispenser. After incubation at 37 C and 5% CO2 for an overnight, 23 nL of compounds dissolved in DMSO, positive control or DMSO only were transferred by a Pintool station (Kalypsys, San Diego, CA). One ul of 1 uM (final concentration) of Retinol was added right after the compound addition by using a Flying Reagent Dispenser (FRD) (Aurora Discovery, San Diego, CA). After 6 hr incubation at 37 C and 5% CO2, 5 uL of CellTiter-Glo reagent (Promega Corporation, Madison, WI) was added to each assay plate using an FRD. Luminescence was quantified on a ViewLux plate reader (PerkinElmer, Waltham, MA) after 30 min incubation at room temperature.
In general terms: qHTS replaces the single test concentration by a dilution series.
In the case of `COc1nc(C)nc(Cl)c1NC1=NCCN1`, the Potency result is “inactive”. Still for that read-out and setting: then `c1cnc2cc3c(cc2n1)C1CNCC3C1`, with “inactive”. Regarding `C=CC(=O)OCCCCCCCC`, the Potency result was “inactive”.

In the case of `CCN(CC)C(=O)Nc1ccc(OCC(O)CNC(C)(C)C)c(C(C)=O)c1` (stereo not given), the Potency result was “inactive”. On the same count and under the same terms, under `CCC[C@H](N[C@@H](C)C(=O)N1[C@H](C(=O)O)C[C@@H]2CCCC[C@@H]21)C(=O)OCC` stands “inactive”; under `Nc1ccc(O)cc1`, “inactive”; under `O=C(O)c1cccc(C(=O)O)c1`, “inactive”. The same measure, in the same setting: then `CC(C)C(=O)c1c(C(C)C)nn2ccccc12`, with “inactive”.

With `Cc1cc(C(C)(C)C)c(O)c(C(C)(C)C)c1`, the Potency entry is “inactive”. Same read-out and setting: under `Nc1cc(S(=O)(=O)O)cc2cc(S(=O)(=O)O)cc(O)c12` stands “inactive”. As for `CN1C(=O)c2ccc([N+](=O)[O-])cc2C1=O`, the Potency result was “inactive”. On the same count and under the same terms, then `CC(=O)N[C@@H](CS)C(=O)O`, with “inactive”. On the same count and under the same terms, under `NNCCc1ccccc1` stands “inactive”. For `NC(Cc1ccc(Cl)cc1)C(=O)O` (stereo not given), the activity change, negative = cytotoxicity is 2.93% [at 0.349 µM] (inactive).

As for `CC(C)(O)CCC(C)(C)O`, the Potency entry was “inactive”.

For the compound `CCC(CO)(CO)COCC(CC)(CO)CO`, the Potency result is “inactive”.

Turning to `CCCCCCCCCCCC[N+](C)(C)C`, the Potency result is “inactive”. The same measure, in the same setting: under `Cc1occc(=O)c1OC(=O)C(C)C` stands “inactive”; under `O=C(Oc1ccccc1)c1ccccc1O`, “inactive”; under `NC12CC3CC(CC(C3)C1)C2`, “inactive”. The same measure, in the same setting: then `Cc1scc2c1N(C(=O)CN1CCN(C)CC1)c1ccccc1NC2=O`, with “inactive”; and `CC1COc2c(N3CCN(C)CC3)c(F)cc3c(=O)c(C(=O)O)cn1c23` (stereo not given), with “inactive”; and `O=C1CC2(CCCC2)CC(=O)N1CCCCN1CCN(c2ncccn2)CC1`, with “inactive”.

As for `Cc1cccc([N+](=O)[O-])c1C(=O)O`, the Potency entry is “inactive”. With `CC(C)CCOC(=O)c1ccc(N(C)C)cc1`, the Potency entry is “inactive”. Consider `COC(=O)/C=C/c1ccccc1`, for which the Potency result is “inactive”. `CCOC(=O)C(C)C(C)=O` (stereo not given): the Potency entry was “inactive”.

With `CC(C)(C)c1ccc(O)c(C(C)(C)C)c1`, the Potency is 54.3 µM (active) and 54.5 µM (active). On to `O=C(OCc1ccccc1)c1ccc(O)cc1`, for which the Potency entry is “inactive”. Turning to `CCc1ccc(C(c2ccc(CC)cc2)C(Cl)Cl)cc1`, the Potency result is “inactive”. Consider `Nc1nc2ccccc2[nH]1`, for which the Potency result is “inactive”. The same measure, in the same setting: under `CC(=O)Nc1ccc(C(=O)CCl)cc1` stands “inactive”; under `NC(N)=Nc1nc(CSCC/C(N)=N/S(N)(=O)=O)cs1`, “inactive”; under `NC(=Nc1ccccc1)Nc1ccccc1`, “inactive”. Still for that read-out and setting: under `CC(C)(C)c1ccccc1` stands “inactive”. On the same count and under the same terms, then `CC(=O)C1=C(C)[C@@H]2C[C@@]3(C1)[C@H](C)CC[C@H]3C2(C)C`, with “inactive”. For `O=C(O)CCc1ccccc1`, the Potency entry was “inactive”. Same read-out and setting: under `COc1cc(C(=S)N2CCOCC2)ccc1O` stands “inactive”. On to `CNC1(C)C2CCC(C2)C1(C)C` (stereo not given), for which the Potency result is “inactive”. On the same count and under the same terms, under `CC1=CC(=O)c2ccccc2C1=O` stands 27.3 µM (active).
